# Compound activity deposited in PubChem by National Center for Advancing Translational Sciences (NCATS).
# This is a sample that favours compounds with a hit; in the whole collection about 19% have one here.
# HT1080NT lethal – qHTS for induction of synthetic lethality in tumor cells producing 2HG: qHTS for the HT-1080-NT fibrosarcoma cell line; HT-1080-NT fibrosarcoma viability, CellTiter-Glo ATP luminescence, 48 h; Potency, µM (series often up to 46.1 µM), usual class: cytotoxic; 360,000 compounds, 1.6% hits;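 also: NT is the 2HG producing partner of a matched IDH1 knockdown line; nearly all actives have a fitted effect of over 55% in size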
#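 Viability of the 2HG-overproducing fibrosarcoma line after 48 hours of compound exposure at 37 degrees C was determined by luminescence with CellTiter-Glo, and concentration-effect curves were then fitted and categorized.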
# TDP1 cell noCPT – qHTS for Inhibitors of human tyrosyl-DNA phosphodiesterase 1 (TDP1): qHTS in cells in absence of CPT; DT40 Tdp1-/- hTDP1 cells, no CPT, ATP luminescence, 48 h; Potency, µM (doses to about 46.2 µM), usual class: inhibitors; 420,000 compounds, 15% hits; AID 686978, 2013; also: nearly all actives have a fitted effect of over 55% in size
#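 DT40 Tdp1-/-;hTDP1 cells, no CPT (DMSO vehicle only), 400 cells/well; compounds pin-transferred; ≥48 hr, 37 °C; CellTiter-Glo 30 min RT dark, luminescence read.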
# HT1080 IDH1KD tx – qHTS for induction of synthetic lethality in tumor cells producing 2HG: qHTS for the HT-1080-IDH1KD cell line; HT-1080 IDH1 knockdown viability, ATP luminescence, 48 h; AID 686971, 2013; 360,000 compounds, 2% hits; Potency, µM (highest dose often 46.1 µM), usual class: cytotoxic
#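 HT-1080-IDH1KD cells (IDH1 knocked down), 750/well in RPMI with 5% FBS, treated with compound 48 h at 37 degrees C. Viability by CellTiter-Glo luminescence, normalised to DMSO and no-cell wells; concentration-response curves classed.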
# IL-1B inflam inh – qHTS for Inhibitors of Inflammasome Signaling: IL-1-beta AlphaLISA Primary Screen; THP-1 LPS/ATP IL-1B secretion, AlphaLISA, 16 h; hits give low values; activity change, % at 57.5 µM; 360,000 compounds, 4.7% hits; AID 743279, 2014; in the data active = activity change below about -50%; inconclusive = mostly about -30% to -49%
#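 THP-1 cells pretreated 1 hr with compounds (up to 57.5 uM final), then stimulated with LPS (250 ng/mL final) plus ATP (1.25 mM final); secreted IL-1B measured by AlphaLISA after 16 hr, decreased signal indicating inhibition.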
# DT40 TDP1 CPT – qHTS for Inhibitors of human tyrosyl-DNA phosphodiesterase 1 (TDP1): qHTS in cells in presence of CPT; Potency, µM (highest dose often 46.2 µM), usual class: inhibitors; 420,000 compounds, 12% hits; chicken DT40 Tdp1-/-;hTDP1 cells + 20 nM CPT, ATP luminescence, 48 h; AID 686979, 2013; also: nearly all actives have a fitted effect of over 55% in size
#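 Chicken DT40 Tdp1-/- cells stably complemented with human TDP1 were seeded at 400 cells/well in medium containing 20 nM camptothecin, exposed to pin-transferred compounds, and grown at 37 °C for at least 48 hr. Viability was read as ATP luminescence.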
# Numbers stand for hits; – = inactive; ? = inconclusive; · = no result given; ! = not confirmed by another sample; [ ] = dose if it differs, or a comment. Unless noted, calls follow the shape of the dose curve; as a rule, active = well fitted curve in the direction sought with a large enough effect; inconclusive = small, poorly fitted or top-dose-only effect, or another doubt; inactive = no such curve, though single readings can be large; an effect the other way counts as inactive or inconclusive.
SMILES,HT1080NT lethal,TDP1 cell noCPT,HT1080 IDH1KD tx,IL-1B inflam inh,DT40 TDP1 CPT
Cc1ccc(NC(=O)CC(C)c2ccccc2)cc1S(=O)(=O)N1CCOCC1 (stereo not drawn),–,?,–,–,?
CSc1snc(SCC(N)=O)c1C#N,–,–,–[9.24 µM],–,–
COc1cc(C(=O)Nc2ccc(S(=O)(=O)N(C)c3ccccc3)cc2)cc(OC)c1OC,–,?,–,?,16µM
COC(=O)[C@@]12C[C@@H](CC(=O)N3CCCC3)C(=O)N(Cc3cccc4ccccc34)C1=CCC(C)(C)C2,?,?,–,–,?
CN(CC(=O)Nc1ccc(N2CCOCC2)cc1)Cc1cc(=O)n2ccsc2n1,–,?,–,–,18µM
CC(=O)NCCNc1nc(-c2cccc(NS(C)(=O)=O)c2)nc2ccccc12,·,–,·,·,?
CCOc1cccc2cc(C(=O)NC(C)c3ccccc3)c(=N)oc12 (stereo not drawn),–,26µM,–,–,?
O=C(c1ccc2c(c1)OCO2)N1CCC2(CC1)Oc1ccc(Cl)cc1C(=O)C21CC(c2ccccc2)=NO1 (stereo not drawn),–,–,–,–,–
Cc1cccc(CS(=O)(=O)c2ncc(Cl)c(C(=O)Nc3nnc(C(C)C)s3)n2)c1,10.3µM,13µM,7.31µM,-102.2,4.61µM
COc1ccc(NC(=O)CC2SC3=NCCN3C2=O)cc1 (stereo not drawn),–,–,–,–,–
CC(C)C/C(O)=C/c1nc2cc(Cl)ccc2oc1=O,?,?,?,–,?
O=C(COc1ccc(Cl)cc1)Nc1nc(-c2cccs2)cs1,–,?,–,–,?
O=C(NCCc1ccccc1)c1cc(S(=O)(=O)N2CCOCC2)ccc1F,–,–,–,–,–
CS(=O)(=O)Nc1ccc(N2CCCCC2)c(Cl)c1,–,?,–,–,–
O=C(N/N=C/c1ccccc1Cl)c1ccc(F)cc1,–,–,–,–,–
COc1cccc(CNC(=O)CCCc2c[nH]c3ccccc23)c1,–,?,–,–,–
COc1ccc(CCNC(=O)CSCc2nc(-c3cccc(C)c3)oc2C)cc1OC,·,?,·,·,20.6µM
COc1cccc(NC(=O)C2CCN(S(=O)(=O)c3ccc4c(c3)NC(=O)C(C)S4)CC2)c1 (stereo not drawn),–,21µM,–,–,21µM
O=C(NCCc1ccccc1)c1ccc(Cn2c(SCc3cccc(F)c3)nc3cccnc32)cc1,·,14.6µM,·,·,7.31µM
O=C(CCNC(=O)C1CCN(S(=O)(=O)c2ccccc2)CC1)NCc1cccnc1,–,–,–,–,–
O=C(NCC(c1cccnc1)N1CCN(c2ccccc2F)CC1)C(=O)Nc1ccc(F)cc1F (stereo not drawn),·,15µM,·,·,?
C=Cn1cc[n+](CC(=O)c2cc(C(C)(C)C)c(O)c(C(C)(C)C)c2)c1,–,16µM,–,–,15µM
O=C(Nc1ccccc1)c1ccc(-c2ccccc2Cl)o1,–,18.4µM,–,–,20.6µM
O=c1c2c3c(sc2ncn1-n1cccc1)CCCCC3,–,?,–,?,–
COc1cc(/C=C(/C#N)C(=O)NC(C)c2ccccc2)cc(OC)c1O (stereo not drawn),–,?,–,–,–
SMILES,HT1080NT lethal,TDP1 cell noCPT,HT1080 IDH1KD tx,IL-1B inflam inh,DT40 TDP1 CPT
O=C(/C=C/c1ccc2c(c1)OCO2)c1ccccn1,26µM,18µM,?,–,23µM
CCC[C@H](CN[C@@H](CNC)[C@H](C)CC)NCCc1cc(C(F)(F)F)cc(C(F)(F)F)c1,?,3.26µM,?,-99.7,11.6µM
CN(C)c1nc(N/N=C/c2ccccc2O)nc(Nc2ccc(F)cc2)n1,?,0.581µM,13µM,–,2.31µM
O=C(NCc1cccs1)c1csc([C@@H]2O[C@H](CO)[C@H](O)[C@H](O)[C@H]2O)n1,–,–,?,–,–
CC(C)OC(=O)/C(=C\c1ccc2c(c1)c1ccccc1n2C)NC(=O)c1ccccc1,–,21µM,–,–,21µM
CC(C)=CCC/C(C)=C/CC/C(C)=C/CC/C(C)=C/CC1=C(C)C(=O)c2ccccc2C1=O,–,24µM,–,–,27µM!
CC(=O)Nc1cccc(-c2nc3ccccc3n2C(C(=O)NC(C)(C)C)C2CC2)c1 (stereo not drawn),–,–,–,–,–
CCc1ccc(NC(=O)C2=CC(c3ccc(OC)c(OC)c3)=NS(=O)(=O)N2C)cc1,?,18.4µM,–,–,11.6µM
CCN(CC)C(=O)Cn1cc(C(=O)C(=O)N2CCc3ccccc32)c2ccccc21,–,?,–,–,?
O=C(NC(=S)Nc1ccc(N2CCOCC2)cc1)c1ccc(Cl)cc1,–,–,–,–,–
COc1ccc([N+](=O)[O-])cc1N(CC(O)CN(CC(C)C)CC(C)C)S(=O)(=O)c1ccccc1 (stereo not drawn),?,21µM,?,?,?
CCOC(=O)COc1ccc(S(=O)(=O)Nc2cccc(SC)c2)cc1,10µM,–,?,–,?
Cc1ccccc1-c1nc(NCCN(C)C)nc2ccsc12,?,?,–,–,–
COc1ccccc1NS(=O)(=O)c1cccc(NC(=O)c2ccc3ccccc3n2)c1,–,16µM,–,–,21µM
O=C(Nc1cccc(-c2nnc(-c3ccco3)o2)c1)c1ccccc1,–,?,–,-78,?
Clc1cccc(/C=N/N2CCN(Cc3ccccc3)CC2)c1,–,–,–,–,–
CSCCC(NC=O)C(=O)NC(CC(C)C)C(=O)NC(Cc1ccccc1)C(=O)O (stereo not drawn),·,–,·,·,–
CCCOc1ccc(C(=O)NNC(=S)NC(=O)CC)cc1,?,2.6µM,10µM,–,4.6µM
C[N+](C)(C)CC(=O)N/N=C/c1c2ccccc2cc2ccccc12,–,–,–,–,–
Cc1ccc(-c2noc(-c3cc(-c4ccc(F)cc4)n[nH]3)n2)cc1,·,?,·,·,–
CCCCCC(=O)N1C[C@H](n2cc(COC(=O)c3ccccc3)nn2)[C@@H](O)C[C@@H]1c1ccc(Cl)cc1,?,16µM,?,–,?
COCCCNC(=O)C1CCN(C(=O)Nc2ccc(Cl)cc2)CC1,–,–,–,–,–
CCc1ccc(NC(=O)C2CCN(C(=O)N3CCOc4ccccc43)CC2)cc1,–,?,–,–,25.9µM
